Screening data: PubChem, several laboratories
HSF1 inh = HSF1 inhibitors in luciferase reporter cells, primary screen, cell-based, NIH3T3, luminescence; activity change, negative = inhibition, % at 7.5 µM (by protocol); 0.77% of 300,000 active; NIH3T3-HGL HSE-luciferase, MG132-induced, luminescence 8 h; hits give low values; AID 2098, 2009;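 active = more than half of replicate wells show activity change below -50%, luminescence cut by over half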;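 also: luciferase reports HSF-1 transcriptional activity via heat shock element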
LMP1 NFkB inh = EBV LMP1-driven NF-kappaB luciferase reporter inhibitors, primary screen, cell-based, luminescence, single point; inhibition, % at 12.5 µM; 0.69% of 350,000 active; LMP1-induced NF-kappaB luciferase reporter cells; in the data active = inhibition above about 41%
HSF-1 act = HSF-1 activators, primary screen, NIH3T3-HGL cells, MG132 stress, luminescence, single point. AID 504408, 2011. 1.7% of 300,000 active. NIH3T3-HGL HSF-1 luciferase reporter, 8 h; 100% = twice DMSO control signal. activation, % at 9 µM;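 active = mean replicate activation of at least 50% with a set share of replicates each reaching 50%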
TWEAK-Fn14 inh = inhibitors of TWEAK-Fn14 signaling, primary screen, luciferase reporter cells, uHTS; TWEAK-stimulated Fn14 reporter cells, luciferase luminescence, 8 h; inhibition, % at 10 µM; 2% of 360,000 active; in the data active = inhibition above about 50%
LGR2 antag = inhibitors of bursicon-induced LGR2 CRE-luciferase signal, primary screen, cell-based, HEK293, CRE-luciferase reporter, bursicon stimulation | Drosophila bursicon receptor LGR2 (rickets) | bursicon-stimulated, 4 h | inhibition, % at 9.99 µM | 0.35% of 380,000 active;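 active = drop in luminescence signal, shown as inhibition above about 50% in the replicate tests, limit read from the data, passing the limit was not always enough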;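 also: agonist challenge used bursicon conditioned medium at about half maximal strength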
TROY signal inh = inhibitors of TROY-driven NF-kB signaling, primary screen, Q293 LMP1-TROYcd cells, NF-kB luciferase, uHTS. inhibition, % at 10 µM. 0.98% of 360,000 active. Q293 LMP1-TROYcd NF-kB luciferase reporter, 4 h. AID 1347056, 2019;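 active = compounds whose plate-normalised and pattern-corrected inhibition of the luciferase reporter signal at the single screening dose is 50% or more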
Numbers stand for hits; . = inactive; / = no result given. This is a sample that favours compounds with a hit; in the whole collection about 3.6% have one here.

SMILES	HSF1 inh	LMP1 NFkB inh	HSF-1 act	TWEAK-Fn14 inh	LGR2 antag	TROY signal inh
Cc1noc(C)c1NC(=O)Nc1ccc2c(c1)CC(=O)N([C@H](C)CO)C[C@H](C)[C@@H](CN(C)S(C)(=O)=O)O2	/	/	/	/	.	/
O=C(CCl)N=c1sccn1Cc1ccc(Cl)cc1Cl	-97.5	.	.	55.0	/	.
COc1ccc(NC(=S)N2CCc3ccccc3C2)cc1	.	.	61	.	.	.
COc1ccccc1NS(=O)(=O)c1cccc(NC(=O)NCCCl)c1	.	.	.	.	.	.
O=C(CSc1nnc(-c2cnccn2)n1Cc1ccco1)Nc1ccc(Br)cc1	.	.	55	.	/	/
C[C@H](NC(=O)[C@@H]1Cc2ccccc2CN1)C(=O)Nc1ccc2c(c1)OCCO2	.	.	.	.	.	.
CCCNC(=O)[C@@H]1N[C@@H]2c3ccc(C4=CCCCC4)c(=O)n3C[C@@H]2[C@H]1CO	/	/	/	/	.	/
Fc1ccc(/C=N/NC(=S)Nc2ccc(Cl)cc2)cc1F	.	.	56.1	.	.	.
COc1ccc(NC(=O)c2cc(-c3cc(Cl)ccc3C)n[nH]2)cn1	/	/	/	.	.	.
Clc1ccc(-c2nc(-c3ccccn3)no2)cc1Cl	.	.	.	80.3	/	.
O=C(C[C@@H]1CC[C@H]2[C@@H](COC[C@@H](O)CN2C(=O)c2cnccn2)O1)NCc1ccccc1	/	/	/	/	.	/
CC1C/C(=C/c2ccncc2)C(=O)/C(=C/c2ccncc2)C1 (configuration not stated)	.	92	.	100	103	66
N#Cc1ccc(OCCN2CCc3ccccc3C2)cc1	.	.	85	.	.	.
CC(C)NC(=O)N(C)C[C@@H]1Oc2ccc(NC(=O)Cc3cn(C)c4ccccc34)cc2CC(=O)N([C@H](C)CO)C[C@H]1C	/	/	/	/	.	/
O=C(C1CCC1)N1CC(=O)N2[C@H](CO)[C@@H](c3ccc(-c4ccccc4F)cc3)[C@@H]2C1	/	/	/	/	.	/
c1csc(CNc2ncnc3ccc(-c4ccc5c(c4)OCO5)cc23)c1	/	.	/	.	/	.
CC(C)(C)OC(=O)NCCCCCNC(=O)c1[nH]cnc1C(=O)Nc1cc(Br)ccc1F	/	.	/	76	.	.
NS(=O)(=O)c1ccc(NC(=S)Nc2ccc(S(=O)(=O)N3CCCC3)cc2)cc1	.	.	.	.	.	.
COc1ccc(C(=O)/C=C/c2cc(OC)c(O)c(OC)c2)c(F)c1	.	.	.	56.5	.	.
Cc1[nH]nc2ncc(C(=O)c3ccccc3O)cc12	.	.	.	59	/	.
NC(=O)Cn1c(=O)n(CCC(=O)NCCSCc2ccccc2)c(=O)c2ccccc21	.	.	.	.	.	71
COc1ccc2c3c(n(C)c2c1)[C@@H](CO)N(S(C)(=O)=O)CC31CCN(CC2CCCC2)CC1	/	/	/	/	.	/
O=C(NC(=S)N1CCN(C/C=C/c2ccccc2)CC1)c1ccc(Cl)nc1	.	.	68.8	.	.	.
c1ccc(N=Nc2ccc(C3=NCCO3)cc2)cc1	/	.	/	.	81	.
Cc1n[nH]c(C)c1CCNC(=O)C1CCC(=O)N(CCc2cccc(F)c2)C1 (configuration not stated)	.	.	.	58	.	.
SMILES	HSF1 inh	LMP1 NFkB inh	HSF-1 act	TWEAK-Fn14 inh	LGR2 antag	TROY signal inh
CCCc1cc(=O)[nH]c(SCC(=O)c2cc(C)n(CC(F)(F)F)c2C)n1	.	.	.	.	.	.
CNC(=O)C[C@H]1CC[C@H]2[C@H](COc3ccc(NC(=O)NCc4ccccc4)cc3C(=O)N2C)O1	/	/	/	/	.	/
CC[C@@]1(c2ccccc2)C(=O)N(C(=O)OC)N1C(=O)OC	.	.	.	.	.	.
C[C@H](O)C#Cc1cnc2c(c1)C(=O)N([C@@H](C)CO)C[C@H](C)[C@H](CN(C)C(=O)Nc1ccc(C(F)(F)F)cc1)O2	/	/	/	/	.	/
Cc1ccccc1CN(C)C[C@H]1OCc2cn(nn2)CCCC(=O)N([C@H](C)CO)C[C@@H]1C	/	/	/	/	.	/
COC(=O)C1=C(COc2ccccc2)NC(=O)NC1c1ccc(Cl)cc1 (configuration not stated)	.	/	53.1	/	.	/
CS(=O)(=O)c1ccc(-c2cn3cc(C(=O)O)ccc3n2)cc1	.	.	.	.	77	.
